Source: PubChem
In the library only some 4.2% were active in any assay of this set; here they are far more common.
TRPV1 potentiator: human TRPV1 potentiation. potentiation, % at 8.33 µM. AID 540277. TRPV1-expressing cells, Fluo-8 calcium influx, capsaicin EC20 potentiation. hit rate 0.02% among 320,000. Q8NER1; in the data active = potentiation above about 80%; inconclusive = between about 30% and that limit; also: 0% is about no effect
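Cells expressing TRPV1 were dye-loaded with Fluo-8 and read kinetically: 10 s baseline, 3 min after compound (agonist portion), then 2 min after EC20 capsaicin (allosteric enhancer portion). Calcium-bound dye fluorescence at 480/520 nm.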
D1 potentiator: human D1 dopamine receptor positive modulation | P21728 | HEK293 TREx D1 cells, calcium flux, dopamine EC20 potentiation | potentiation, % at 10 µM | hit rate 0.036% among 360,000 | AID 504651; in the data active = potentiation above about 30%; also: 0% is about no effect
Target sequence (P21728 whole entry, looked up): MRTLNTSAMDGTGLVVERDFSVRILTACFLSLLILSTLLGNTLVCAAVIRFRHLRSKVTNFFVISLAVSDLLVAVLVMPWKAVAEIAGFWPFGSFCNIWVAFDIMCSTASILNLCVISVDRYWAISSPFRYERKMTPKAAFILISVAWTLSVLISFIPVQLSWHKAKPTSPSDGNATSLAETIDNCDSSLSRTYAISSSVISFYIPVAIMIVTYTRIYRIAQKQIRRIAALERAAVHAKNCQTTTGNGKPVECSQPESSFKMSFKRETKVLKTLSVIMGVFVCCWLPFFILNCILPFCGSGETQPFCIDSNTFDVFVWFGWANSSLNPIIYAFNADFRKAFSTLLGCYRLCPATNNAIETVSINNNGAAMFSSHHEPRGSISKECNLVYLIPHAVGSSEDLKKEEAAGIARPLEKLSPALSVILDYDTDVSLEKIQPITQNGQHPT
TRPV1 ag: activates the human vanilloid receptor TRPV1; TRPV1-expressing cells, Fluo-8 calcium influx, agonist mode; hit rate 0.19% among 320,000; AID 540275; Q8NER1; activation, % at 8.33 µM; in the data active = activation above about 80%; inconclusive = between about 30% and that limit; also: 0% is about no effect
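Fluo-8 calcium influx in TRPV1-expressing cells, kinetic read (ex 480/em 520 nm). Compound added and read 3 min for agonist activity, followed by capsaicin at EC20 final and 2 min further read for enhancement.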
D1 antagonist: blocks dopamine activation of the human D1 receptor. hit rate 3.2% among 360,000. P21728. activity change, negative = inhibition, % at 10 µM. HEK293 TREx D1 cells, calcium flux, dopamine EC80; active compounds read low; in the data active = activity change below about -30%; also: % is scaled to controls: 0 for no effect and ±100 for the full control effect
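Antagonism measured as reduced calcium response to an EC80 dopamine addition following 180 s compound pre-read; cells were inducible HEK293 Trex D1 plated overnight at 30 C, read kinetically at 1 cycle/sec.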
D1 agonist: agonists of human D1 dopamine receptor; P21728; HEK293 T-REx D1 cells, calcium flux, agonist mode; activation, % at 2 µM; hit rate 1% among 360,000; in the data active = activation above about 30%; also: 0% is about no effect
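Agonism was scored from calcium flux recorded over 180 s (1 read/s) after pintool compound addition, following a 10-cycle baseline. Cells were inducible force-coupled HEK293 TREx D1, plated overnight at 30 C and loaded with no-wash calcium dye.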
* marks the source's active call; other numbers are inactive results; ? = inconclusive; . = not tested or not shown; ! = not active in a repeat.

SMILES	TRPV1 potentiator	D1 potentiator	TRPV1 ag	D1 antagonist	D1 agonist
CC(C)(C)c1ccc(C(=O)Nc2ccc(C(=O)OCc3cc(=O)n4ccsc4n3)cc2)cc1	.	-0.1	.	0.5	1.9
COc1cc(C)ccc1OCCOCCOc1ccccc1[N+](=O)[O-]	5.0	-7.0	0.4	-15.8	2.6
CCC(=O)N1CCc2cc(S(=O)(=O)CCC(=O)N3CCN(c4ccccc4Cl)CC3)ccc21	.	0.6	.	-11.0	-0.2
COc1cc2c(cc1OC)C(COc1ccc3c(C)cc(=O)oc3c1)N(C(=O)c1ccccc1C)CC2 (stereo not given)	.	-0.7	.	0.7	2.8
CCOC(=O)N1CCC(NC(=O)c2ccc3c(c2)N(Cc2ccccc2C)C(=O)c2ccccc2S3=O)CC1 (stereo not given)	.	-0.9	.	-15.1	2.7
CCOC(=O)C1CCCN(S(=O)(=O)c2ccc3c(c2)N(C)C(=O)CC(=O)N3C)C1 (stereo not given)	8.7	-0.2	-2.9	-44.7*!	1.6
O=C(Nc1nc2ccc(F)cc2s1)c1nc(S(=O)(=O)Cc2ccccc2F)ncc1Cl	.	12.5	.	-34.1*	-0.2
COc1cccc(NC(=O)CN(C)C(=O)c2ccc(-n3cncn3)c([N+](=O)[O-])c2)c1	-1.9	-6.1	2.9	5.7	2.3
CN(C)/C=C/C(=O)c1ccc(Cl)cc1	4.5	-1.9	1.2	-86.1*	7.7
CC1=C(C(=O)Nc2ccccc2)C(c2cccs2)n2nc(SCc3ccccc3F)nc2N1 (stereo not given)	.	0.7	.	0.6	3.1
CCCCNC(=O)C1CCCN(Cc2nc(-c3ccc(Cl)cc3)oc2C)C1 (stereo not given)	.	-4.1	.	-30.4*	7.3
Cc1ccc2c(c1)C1(C)C(C(C)(C)N2C=O)C1(Cl)Cl (stereo not given)	-1.7	4.2	3.6	31.2	1.7
CCOC(=O)c1c(C)[nH]c(C)c1S(=O)(=O)NCC1CCN(Cc2ccccc2F)CC1	-8.2	1.7	2.5	35.0	0.2
CCOC(=O)N1CCN(Cc2nc(-c3ccccc3)no2)CC1	-3.2	-1.6	4.4	17.4	10.3
COc1cc(CNCCc2ccccc2)ccc1OCc1ccc(Cl)nc1	4.8	-2.3	0.8	-9.4	16.8
Cc1ccc(C)c(NC(=O)Nc2cc3c(cc2N2CCCCC2)n(C)c(=O)n3C)c1	.	-5.2	.	3.0	0.4
c1ccc(Cn2nnnc2CN2CCOCC2)cc1	1.7	-11.1	-1.6	-33.6*	4.3
O=C(CNC(=O)C(c1ccccc1)c1ccccc1)N/N=C\c1cccc(O)c1	2.9	-1.2	-7.2	32.4	51.5*
Cc1nnc(SCc2cc(=O)[nH]c(/N=C(\N)Nc3ccccc3Sc3ccccc3)n2)s1	6.2	-0.9	0.9	-10.6	1.8
COC(=O)C1(C)NC(c2ccc(O)cc2)C2C(=O)N(c3ccc(C)cc3)C(=O)C21 (stereo not given)	1.2	-5.9	1.2	-42.2*	3.3
CNC(=O)c1cn(-c2ccccc2)c(=O)c2ccccc12	11.4	-10.6	-4.0	-73.3*	-0.1
CC(NC(=O)CNC(=O)c1ccco1)c1ccccc1 (stereo not given)	-4.0	-0.9	-0.1	-0.1	1.2
O=C(CC(c1ccccc1)c1ccccc1)Nc1nn[nH]n1	2.2	-2.2	-7.3	-31.3*	4.5
O=C(NC(=S)Nc1nc(-c2ccccc2)cs1)c1cncc(Br)c1	29.7	6.2	2.3	1.2	37.4*
COc1ccccc1CN1C[C@@H]2C[C@@H](c3ccc(C)cc3)N3CCC[C@@]23C1=O	4.3	-4.7	-0.2	-0.8	-0.3
SMILES	TRPV1 potentiator	D1 potentiator	TRPV1 ag	D1 antagonist	D1 agonist
CSc1cccc(NC(=O)CCNC(=O)c2ccco2)c1	4.0	0.8	2.1	22.7	5.7
COc1ccccc1-c1cc2nc(C)c(CCC(=O)Nc3ccc(Br)c(C)c3)c(C)n2n1	.	-3.0	.	6.5	2.3
COc1ccc(CCNC(=O)Cn2nnc(-c3ccc(Cl)cc3)n2)cc1OC	.	1.1	.	-21.4	16.1
O=C(c1cccc(N2CCCC2=O)c1)N1CCN(c2ccccc2)CC1	-3.5	-2.6	1.2	-30.7*	0.8
CC1=C(C(=O)Nc2ccccc2C)C(c2cccs2)n2nc(SCc3cc(C)ccc3C)nc2N1 (stereo not given)	.	0.9	.	4.2	-0.2
CC1C(=O)N2CCCc3cc(S(=O)(=O)N4CCN(c5cccc(Cl)c5)CC4)cc1c32 (stereo not given)	-8.9	-6.6	6.6	-1.5	1.4
